Laboratory results reported in the supplement of paper PMC3334620.
Over roughly 33,000 sequences, “E-score (-0.5 to 0.5)” has its median near -0.013; the highest 2% begin near 0.3. This excerpt belongs to a sample that is enriched for the highest values.

Each sequence was assayed against T1, Msn1 (UniProt P22148) (assay: PBM E-score (8-mer binding enrichment) (E-score (-0.5 to 0.5)); higher = stronger / more preferred TF binding). Settings: protein concentration: 200 nM; construct: GST-full length.
T1 sequence: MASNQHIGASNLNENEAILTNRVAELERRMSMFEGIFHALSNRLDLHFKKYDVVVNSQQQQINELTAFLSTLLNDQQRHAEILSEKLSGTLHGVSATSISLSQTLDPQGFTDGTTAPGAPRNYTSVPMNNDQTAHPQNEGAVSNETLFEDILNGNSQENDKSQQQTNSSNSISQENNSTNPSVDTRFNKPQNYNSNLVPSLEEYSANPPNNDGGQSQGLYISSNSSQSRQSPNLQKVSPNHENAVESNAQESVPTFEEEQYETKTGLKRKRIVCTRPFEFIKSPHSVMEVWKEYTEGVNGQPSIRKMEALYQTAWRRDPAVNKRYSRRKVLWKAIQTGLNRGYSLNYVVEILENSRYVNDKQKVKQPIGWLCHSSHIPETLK
Outline: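 GST-tagged yeast TFs (full-length or DNA-binding domain) were made by PURExpress in vitro transcription/translation and applied at about 100-200 nM to universal all-10-mer Agilent arrays. The arrays were made double-stranded by primer extension, on fresh or once-stripped slides. Bound protein was detected with fluorescent anti-GST, and scans were normalised with masliner. Each ungapped eight-base word, pooled with its reverse complement, received an E-score (modified Wilcoxon-Mann-Whitney statistic) from the Universal PBM Analysis Suite.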

| Sequence | PBM E-score |
| --- | --- |
| GAGTCCAA | -0.0901 |
| CGGGGTAC | -0.216 |
| TGAGAGAA | 0.00621 |
| AGTCCGGA | 0.267 |
| ACACATGT | 0.238 |
| ATAGCACA | -0.0389 |
| CGATATCG | 0.0659 |
| ACATTCAA | 0.134 |
| CTACACGC | -0.145 |
| CTTGTCTC | 0.319 |
| ACAATGTA | 0.156 |
| GGCGACAA | 0.069 |
| GAAACGAA | 0.115 |
| GAGGACAA | 0.466 |
| CTGCAAGC | -0.17 |
| TAAGTACA | 0.287 |
| GCCTGACC | -0.234 |
| CTAAGACA | 0.302 |
| GGAAAGAC | -0.0443 |
| CACCCGTG | -0.213 |
| CGACATTA | 0.386 |
| AGAAATCC | -0.0711 |

| Sequence | PBM E-score |
| --- | --- |
| ACGTACAG | -0.0675 |
| GCACGACA | -0.045 |
| AGAGTATG | -0.143 |
| ATCCTATG | -0.0491 |
| TCCCCAGA | -0.107 |
| GGTACATA | 0.341 |
| GTCAGAGA | 0.0303 |
| GGTGGAGA | -0.396 |
| ATACCTAG | -0.0479 |
| GCACAATA | -0.126 |
| AAGCGCCC | -0.264 |
| GATAGGCA | -0.0844 |
| CTATGAGA | -0.0425 |
| ACCAGGAC | 0.329 |
| ACGACAAC | 0.227 |
| TTAGACAA | 0.394 |
| ATACATAA | 0.21 |
| AAAATTGG | 0.00283 |
| GCATTTGA | 0.051 |
| AGTTCGCC | 0.00171 |
| AGGACACC | 0.255 |
| GAGCCGCC | -0.217 |

| Sequence | PBM E-score |
| --- | --- |
| GACGACAA | 0.299 |
| AAAAAATC | 0.105 |
| ATGGACAT | 0.484 |
| GTATGTAA | 0.0384 |
| AAACAAAA | 0.127 |
| GAAATGAC | 0.216 |
| CCTGGACC | 0.0101 |
| ACAGACAA | 0.44 |
| GGAGCGAA | 0.0407 |
| ACTGTCTG | 0.079 |
| AGCTCTTA | -0.0201 |
| GAGACGAA | -0.0182 |
| AATGCGGG | 0.145 |
| CTGGCCAA | -0.0295 |
| AGAGATCG | -0.0703 |
| TACAAATA | 0.281 |
| TATAAAAA | 0.318 |
| ATAAAGTC | 0.305 |
| TATTGTCA | 0.282 |
| GCTGCTCC | -0.218 |
| AGTGTCCG | 0.179 |
| CCAAATTA | 0.193 |

| Sequence | PBM E-score |
| --- | --- |
| AACGACAT | 0.417 |
| CGTTTGTA | 0.189 |
| ATATGTTG | 0.0727 |
| AGTCTCAA | -0.0719 |
| CCCTTCGG | -0.0863 |
| CCTGTCCA | 0.156 |
| AACGACAA | 0.262 |
| CCACACGA | 0.00165 |
| GCAGGATA | -0.224 |
| CCAACGGA | -0.08 |
| AATTTTGA | 0.161 |
| CAAATTAA | 0.0951 |
| ACATTTGA | 0.311 |
| CAAAAGTC | 0.282 |
| CGGCAGCC | -0.118 |
| AAGTCACA | 0.127 |
| CAAATTTG | 0.32 |
| ATACATGA | 0.073 |
| TGATGACA | 0.299 |
| AGTGGGAC | 0.118 |
